# Data published in the supplement of paper PMC7380943.
# Experiments:
# [1] = tested on: CLZ3 (HCA2 human fibroblast dual HR-NHEJ reporter); assay: NHEJ repair efficiency (GFP+ cells) relative to control (log10 fold); higher = more non-homologous end joining; conditions: 5 µM; doxycycline 0.5 ug/mL
# [2] = tested on: CLZ3 (HCA2 human fibroblast dual HR-NHEJ reporter); assay: HR repair efficiency (tdTomato+ cells) relative to control (log10 fold); higher = more homologous recombination; conditions: 5 µM; doxycycline 0.5 ug/mL
# 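For HR repair efficiency (tdTomato+ cells) relative to control in this document: compound given one day before doxycycline, which switches on I-SceI endonuclease expression to create double-strand breaks within the integrated reporter.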
# 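For NHEJ repair efficiency (GFP+ cells) relative to control in this document: compound given one day ahead of doxycycline, which switches on I-SceI endonuclease to cut the chromosomally integrated reporter and create DSBs.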
SMILES,NHEJ repair efficiency (log10) [1],HR repair efficiency (log10) [2]
C[C@@H]1O[C@@H](OC[C@H]2O[C@@H](OCCc3ccc(O)c(O)c3)[C@H](O)[C@@H](O)[C@@H]2O)[C@H](O)[C@H](O)[C@H]1O [Forsythoside E],-0.0418,0.0386
CC1(C)[C@@H](O[C@H]2O[C@H](C(=O)O)[C@@H](O)[C@H](O)[C@H]2O[C@@H]2O[C@H](C(=O)O)[C@@H](O)[C@H](O)[C@H]2O)CC[C@]2(C)[C@H]3C(=O)C=C4[C@@H]5C[C@@](C)(C(=O)O)CC[C@]5(C)CC[C@@]4(C)[C@]3(C)CC[C@@H]12 [Monoammonium Glycyrrhizinate],0.137,-0.00605
O=C(O)/C=C/c1ccccc1 [Cinnamic Acid],-0.0918,0.0721
COc1cc(C[C@@H](CO[C@@H]2O[C@H](CO)[C@@H](O)[C@H](O)[C@H]2O)[C@H](CO[C@@H]2O[C@H](CO)[C@@H](O)[C@H](O)[C@H]2O)Cc2ccc(O)c(OC)c2)ccc1O [Secoisolariciresinol Diglycoside],0.00786,0.0805
O=C(O)/C=C/c1ccc(O)c(O)c1 [Caffeic acid],0.0395,0.0424
C[C@]12C[C@@H](O)[C@@H]3C[C@@]1(O[C@@H]1O[C@H](CO)[C@@H](O)[C@H](O)[C@H]1O)[C@@]3(COC(=O)c1ccccc1)C(=O)O2 [Albiflorin],0.0446,0.153
OCCc1ccc(O)cc1 [Tyrosol],0.117,0.306
C=C(C)[C@@H]1CC[C@]2(C(=O)O)CC[C@]3(C)[C@H](CC[C@@H]4[C@@]5(C)CC[C@H](O[C@@H]6OC[C@H](O)[C@H](O)[C@H]6O[C@@H]6O[C@@H](C)[C@H](O)[C@@H](O)[C@H]6O)[C@@](C)(CO)[C@@H]5CC[C@]43C)[C@@H]12 [Anemoside A3],0.0688,0.0291
